Screens deposited in PubChem BioAssay by The Scripps Research Institute Molecular Screening Center.
Compounds with a hit are over-represented: about 3.5% of the library has one in this group of screens.
FBW7 act – FBW7 E3 ligase activators, primary screen, biochemical, AlphaScreen, human; F-box/WD repeat-containing protein 7 (Homo sapiens), Q969H0; AlphaScreen FBW7–phospho-cyclin E peptide binding, activator screen; normalized activity (activation), % at 26.1 µM; 0.13% of 650,000 active; AID 1259310, 2017; in the data active means normalized activity above about 1.9%;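 further: purified mutant Fbw7 with reduced substrate affinity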
GPR151 activ – activators of human GPR151, primary screen, cell-based, PathHunter beta-arrestin, luminescence. 1% of 650,000 active. activation, % at 11.2 µM. PathHunter beta-arrestin GPR151 cells. G-protein coupled receptor 151 (Homo sapiens), Q8TDV0; in the data active means activation above about 4.9%;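 further: 0% = median of compound wells and 100% = cells with positive control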
TEAD-YAP inh – TEAD-YAP interaction inhibition, primary screen, TEAD-YAP interaction inhibitor project, luminescence, HEK-TIYL cells | TEAD-Gal4/YAP UAS-luciferase luminescence | inhibition, % at 9.12 µM | 1.4% of 640,000 active; in the data active means inhibition above about 32%;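 further: 0% = median of test compound wells and 100% = reference inhibitor wells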
MITF primary – MITF inhibitors, primary screen, biochemical, AlphaScreen, human. inhibition, % at 2.6 µM. Microphthalmia-associated transcription factor (Homo sapiens), O75030. 0.91% of 650,000 active. AlphaScreen MITF homodimerization, bead proximity signal; in the data active means inhibition above about 50%;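 further: 0% = vehicle wells with protein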
MITF inh conf – MITF inhibitors, retest of hits, confirmation, biochemical, AlphaScreen, triplicate; AlphaScreen MITF homodimerization, biotin/His-MITF beads; 16% of 4,700 active; shares compounds with MITF primary; inhibition, % at 2.6 µM;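 active means inhibition above a cutoff derived from the DMSO control wells, cut at about 28% in these data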;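 further: 0% = MITF dimer wells with DMSO only; inhibitors lower the bead chemiluminescence by keeping MITF from dimerizing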
AS interf ctr – AlphaScreen optical interference compounds, counter-screen for MITF inhibitor project, biochemical, triplicate; shares compounds with MITF primary; LysRS AlphaScreen counterscreen, signal interference; inhibition, % at 2.6 µM; 7.6% of 4,700 active;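 active means inhibition above a cutoff derived from the DMSO control wells, cut at about 30% in these data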
* marks the source's active call; other numbers are inactive results; . = no result given.

SMILES	FBW7 act	GPR151 activ	TEAD-YAP inh	MITF primary	MITF inh conf	AS interf ctr
COc1ccc(CN2CCCC(C(=O)N3CCCCCC3)C2)cc1OC (stereo not given)	0	0	0	60*	-13	-7
Cc1cc(C)cc(-n2c(SCC(=O)Nc3nccs3)nnc2-c2cccnc2)c1	0	1	-13	58*	2	15
CC(=O)Nc1ccc(S(=O)(=O)N2CCN(CC3CC4C=CC3C4)CC2)cc1 (stereo not given)	0	0	-3	51*	-11	-3
COc1cccc(C(=O)NNc2nc3c(C)cccc3s2)c1	0	-2	-5	-11	.	.
CC(C)(C)c1ccc(C(=O)Nc2ccc(C(=O)Nc3cccc4ccccc34)cc2)cc1	0	2	5	1	.	.
CCc1ccc(CN2CCN(Cc3cc(OC)ccc3OC)CC2)cc1	0	-2	2	65*	11	17
CN1CCCN(c2cc(-c3cccc(CO)c3)nc3ccnn23)CC1	0	1	4	-12	.	.
COc1cccc(CN2CCN(S(=O)(=O)c3ccccc3[N+](=O)[O-])CC2)c1	0	0	-2	66*	9	11
Cc1ccc(S(=O)(=O)N2CCN(CC3CC4C=CC3C4)CC2)cc1 (stereo not given)	0	2	-52	68*	-3	-2
C[C@@H]1CN(Cc2ccc3c(c2)CN(C(=O)Cc2cccnc2)CCO3)C[C@H](C)O1	0	2	9	18	.	.
Cc1cc(Cl)ccc1OCCN1CCNCC1	0	0	9	73*	-4	0
O=C(CNCC1CCCO1)Nc1ccccc1N1CCCCC1 (stereo not given)	0	0	3	60*	12	11
COc1cc(CN2CCN(C(=O)CC(C)C)CC2)c([N+](=O)[O-])cc1OC	0	-1	-7	60*	2	-2
CCS(=O)(=O)N1CCN(Cc2c[nH]c3ccccc23)CC1	0	-2	12	51*	5	10
COc1cccc(N2C(=O)/C(=C/c3ccc(OC)c(O)c3)C(=O)NC2=S)c1	1	1	2	11	.	.
COCCCNC(=O)Cc1ccc(F)cc1	0	0	10	0	.	.
COCCNc1ccnc2c(-c3cccc(N(C)C)c3)cnn12	0	0	-23	10	.	.
CC1CCCC(N2CCN(Cc3ccc(Cl)cc3)CC2)C1 (stereo not given)	0	0	10	73*	-8	-2
O=C(c1ccc2nc3ccc(Cl)cc3c(=O)n2c1)N1CCN(c2ccc(F)cc2)CC1	0	-1	-11	-3	.	.
C=CCN(CP(=O)(OCC)OCC)C(=O)c1ccccc1	0	0	-5	8	.	.
CCOC(=O)c1oc(-c2ccc(F)cc2)nc1C	0	5	-6	67*	14	17
CC(=O)N/N=C(\C)CC(=O)Nc1ccc2c(c1)OCCO2	0	0	-2	-1	.	.
C=CCc1ccccc1OCCOCCN1CCN(C)CC1	0	0	0	60*	-1	13
O=C1N[C@@H](CO)C(=O)N2CCN(CCc3ccccc3)C[C@H]12	0	2	-7	2	.	.
O=[N+]([O-])c1ccccc1CN1CCN(CC2CC=CCC2)CC1 (stereo not given)	0	0	-13	66*	-5	3
CN1CCN(CC(=O)Nc2c3c(nc4ccccc24)CCCC3)CC1	0	1	2	60*	4	13
Cc1ncc(CO)c(/C=N/Nc2nc3ccccc3o2)c1O	-1	-1	11	65*	19	47*
CC(=O)N1CCN(CC(=O)N2CCc3ccccc3C2)CC1	0	3	7	83*	14	9
O=C(Nc1cc(F)ccc1F)c1cccn(OCc2ccccc2F)c1=O	0	-1	2	-15	.	.
COc1ccc(OC)c(CN(CCCN(C)C)CCCN(C)C)c1	0	0	-7	59*	-11	-6
